What all share (assay type): functional
For experiment [1], the target named is Solute carrier family 2, facilitated glucose transporter member 1 (Homo sapiens) (UniProt P11166). Nature of the experiment: ST_JUDE_LEISH: Cytotoxicity at 2uM final concentration against transgenic Leishmania Mexicana promastigotes LmGLUT1 that are glucose transport deficient and complemented with the human glucose transporter GLUT1. Activity is measured by DNA content using SYBR green in vitro.

In experiment [2] the target is Hexose transporter 1 (Plasmodium falciparum) (UniProt O97467). The experiment is described as follows: ST_JUDE_LEISH: Cytotoxicity at 2uM final concentration against transgenic Leishmania Mexicana promastigotes LmPfHT that are glucose transport deficient and complemented with the Plasmodium falciparum hexose transporter. Activity is measured by DNA content using SYBR green in vitro.

Experiment [3] deals with Glucose transporter (Leishmania mexicana) (UniProt O61059). The experiment is described as follows: ST_JUDE_LEISH: Cytotoxicity at 2uM final concentration against transgenic Leishmania Mexicana promastigotes LmGT2 that are glucose transport deficient and complemented with the L. Mexicana glucose transporter 2. Activity is measured by DNA content using SYBR green in vitro.

Chain of Solute carrier family 2, facilitated glucose transporter member 1 (Homo sapiens) (P11166 whole entry): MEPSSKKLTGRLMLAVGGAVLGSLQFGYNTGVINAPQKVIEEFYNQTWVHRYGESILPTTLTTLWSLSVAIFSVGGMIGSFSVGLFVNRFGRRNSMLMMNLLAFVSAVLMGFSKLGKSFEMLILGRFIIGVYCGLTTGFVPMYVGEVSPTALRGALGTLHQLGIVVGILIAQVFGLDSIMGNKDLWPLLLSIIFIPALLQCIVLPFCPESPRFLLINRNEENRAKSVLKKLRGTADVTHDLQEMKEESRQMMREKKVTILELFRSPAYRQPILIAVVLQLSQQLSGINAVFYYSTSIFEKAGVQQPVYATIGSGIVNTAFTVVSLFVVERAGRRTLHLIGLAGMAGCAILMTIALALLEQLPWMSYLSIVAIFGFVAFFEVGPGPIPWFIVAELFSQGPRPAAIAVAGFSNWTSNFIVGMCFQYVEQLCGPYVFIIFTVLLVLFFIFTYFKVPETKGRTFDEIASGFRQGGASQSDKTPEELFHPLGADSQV

In the case of `CCN(CCCN1CCCC1)c1cc(C)nc(Nc2ccc(Cl)cc2)n1`, the inhibition in experiment [1] is 1.46%; in experiment [2], 1.37%; in experiment [3], -0.13%.

As to `Cc1cc(-c2ccc3c(c2)CCN(CCC2CCC(NC(=O)/C=C/c4ccccc4F)CC2)CC3)on1` (stereo unspecified), the inhibition in experiment [1] is 11%; in experiment [2], 6.81%; in experiment [3], 12.2%.

For `Cc1cc(C(=O)Nc2ccc(C)c(-c3nc(N(C(=O)c4ccc(F)c(C)c4)C4CCNCC4)nc4c3ccc(=O)n4-c3c(F)cccc3F)c2)ccc1F`, the figures for the inhibition in experiment [1], in experiment [2] and in experiment [3] were 1.66%, 0.07% and 0.59%, respectively.

For the compound `CCc1ccccc1-c1csc(C(=O)NCC2CCN(Cc3ccc(C(C)(C)C)cc3)C2)c1` (stereo unspecified), the results for the inhibition in experiment [1], in experiment [2] and in experiment [3] were 6.04%, 4.94% and 4.81%, respectively.

As for `CN1CCN(CCCN(Cc2csc(-c3ccc(CNCc4ccccc4)cc3)n2)C(=O)Nc2cccc(Cl)c2)CC1`, the inhibition is 1.91% in experiment [1], -0.25% in experiment [2] and 2.48% in experiment [3].

For the compound `O=C(Nc1ccc2c(c1)CCC2)c1ccc(N2CCN(c3ccncc3)CC2)cn1`, the inhibition in experiment [1] was 11.7%; in experiment [2], 12.8%; in experiment [3], 14.7%.

As for `CCCNC(=O)c1cncc(-c2ccc(CNCCCc3ccccc3)cc2)c1`, the inhibition in experiment [1] amounted to 1.92%; in experiment [2] it was 1.6%; in experiment [3], 0.59%.

Take `COc1cc2c(cc1S(=O)(=O)c1ccc(NC(=O)c3cccc(C(F)(F)F)c3)cc1)CCN(C)CC2`: the values for the inhibition in experiment [1], in experiment [2] and in experiment [3] were 1.16%, 0.62% and 1.88%, respectively.

Regarding `CCN(CC)CCNc1ccnc2[nH]c3ccc(C)cc3c12`, the inhibition was found to be 0.06% in experiment [1], 0.18% in experiment [2] and 0.34% in experiment [3].

For the compound `COCc1nc(N)nc(N)c1-c1ccc(Cl)c(Cl)c1`, the inhibition is -0.03% in experiment [1], 0.2% in experiment [2] and 0.08% in experiment [3].

As for `CN(C)CCNCc1ccc(-c2ccc(-c3nc4ccccc4[nH]3)s2)cc1`, the inhibition came to 13.7% in experiment [1], 14.5% in experiment [2] and 12.8% in experiment [3].

For `COc1ccc2[nH]ccc(=NN=Cc3ccccc3)c2c1`, the inhibition in experiment [1] was 13.5%; in experiment [2], 9.86%; in experiment [3], 5.06%.

Consider `CN(C)c1ccc(C=Cc2ccc3ccccc3n2)c(Cl)c1`, for which the inhibition in experiment [1] is 91.5%; in experiment [2], 83.8%; in experiment [3], 85.2%.

`O=C1C2C(c3ccc(Cl)c(Cl)c3)N3CC(OCc4ccccc4)CC3(C(=O)O)C2C(=O)N1c1ccc(Br)cc1` (stereo unspecified): the inhibition in experiment [1] turned out to be 4.62%; in experiment [2] it was 4.75%; in experiment [3] it was 3.46%.

Turning to `O=C(NCC1CCC(C(=O)NCc2cccc3ccccc23)CC1)c1ccc(O)c(-c2ccc(Cl)c(Cl)c2)c1` (stereo unspecified), the results for the inhibition in experiment [1], in experiment [2] and in experiment [3] were 5.23%, 3.37% and 4.73%, respectively.

Take `Clc1ccc(CNc2ccnc(NCc3ccc4c(c3)OCCCO4)n2)c(Cl)c1`: the inhibition in experiment [1] was 4.44%; in experiment [2], 5.76%; in experiment [3], 3.69%.

As to `NC(=O)c1cccc(C(=O)Nc2cccc(-c3cccc(-c4nc5cc(F)ccc5[nH]4)c3)c2)c1`, the figures for the inhibition in experiment [1], in experiment [2] and in experiment [3] were -0.39%, 0.68% and -0.72%, respectively.

For the compound `O=C(NCCCCN1CCC(c2ccc3c(c2O)CCCC3)CC1)c1ccc(-c2ccc(Cl)cc2)cc1`, the figures for the inhibition in experiment [1], in experiment [2] and in experiment [3] were 1.35%, 1.06% and 2.37%, respectively.

In the case of `O=C(Nc1cccc(-c2nn3ccccc3c2-c2ccnc(Nc3cccc(C(F)(F)F)c3)n2)c1)c1c(F)cccc1F`, the inhibition is 0.32% in experiment [1], 1.06% in experiment [2] and 0.07% in experiment [3].

In the case of `COc1ccc(-c2nc3cc4ccccc4nc3[nH]2)c(OCC(O)CNC(C)C)c1` (stereo unspecified), the inhibition in experiment [1] is -1.53%; in experiment [2], 1.33%; in experiment [3], 1.21%.

On to `CC(C)Sc1nc2c(c(=O)n1CCc1ccccc1)C1(CCCC1)Cc1ccccc1-2`, for which the inhibition in experiment [1] was 1.78%; in experiment [2], 2.51%; in experiment [3] it was 2.88%.

For `Cc1nn(-c2cccc(Cl)c2)c2c1C(C(=O)c1ccc3c(c1)OCO3)CC(=O)N2` (stereo unspecified), the inhibition was -2.6% in experiment [1], -0.95% in experiment [2] and -2.87% in experiment [3].

On to `COc1ccc(N2CCN(c3nc(Nc4ccc(NC(C)=O)cc4)nc(N4CCCC4)n3)CC2)cc1`, for which the results for the inhibition in experiment [1], in experiment [2] and in experiment [3] were 0.68%, 1.16% and 5.96%, respectively.

In the case of `Cc1c(N)ccc2[nH]c(-c3ccc(N)cc3)nc12`, the figures for the inhibition in experiment [1], in experiment [2] and in experiment [3] were 3.21%, 4.3% and 2.89%, respectively.

With `FC(F)(F)c1ccc2[nH]c(-c3ccc(-c4cccc(CN5CCC(CCN6CCCCC6)CC5)c4)cc3)nc2c1`, the inhibition in experiment [1] was 3.12%; in experiment [2], 4.82%; in experiment [3], 2.53%.

For `c1ccc(Oc2ccc(Nc3ccnc4cc(-c5ccc(CN6CCCCC6)o5)ccc34)cc2)nc1`, the inhibition is -2.19% in experiment [1], -1.27% in experiment [2] and 0.73% in experiment [3].

`Oc1cccc(Nc2ccnc3cc(-c4cc5ccccc5o4)ccc23)c1`: the inhibition in experiment [1] is -0.71%; in experiment [2], -0.27%; in experiment [3] it was -2.34%.

For the compound `CCCC(C(=O)OCCNC)(c1ccccc1)c1ccccc1`, the values for the inhibition in experiment [1], in experiment [2] and in experiment [3] were 1.4%, 0.51% and 0.81%, respectively.

On to `COc1cccc(CN2CCCN(Cc3cccc(NC(=O)c4cc5ccccc5s4)c3)CC2)c1`, for which the inhibition in experiment [1] is 3.41%; in experiment [2] it was 4.66%; in experiment [3] it was 5.23%.

Turning to `CN(C)C(CNC(=O)c1cc(-c2ccncc2)c(-c2ccc(NC(=O)Nc3cccc(Cl)c3)cc2)o1)c1ccccc1` (stereo unspecified), the inhibition in experiment [1] was 1.5%; in experiment [2] it was 2.82%; in experiment [3] it was 0.81%.

In the case of `Cc1ccc(C)c(Cn2ccc3nc(Cl)nc(Cl)c32)c1`, the values for the inhibition in experiment [1], in experiment [2] and in experiment [3] were 7.99%, 5.11% and 0.45%, respectively.

As to `Cc1cccc2nc(-c3cccc(-c4ccc(NC(=O)C(C)CN5CCOCC5)cc4)c3)[nH]c12` (stereo unspecified), the inhibition in experiment [1] worked out at 3.62%; in experiment [2], 2.93%; in experiment [3], 4.9%.

As to `O=C(Nc1cccc(CN2CCCN(Cc3cccnc3)CC2)c1)c1cc2ccccc2s1`, the inhibition in experiment [1] is 4.38%; in experiment [2], 4.77%; in experiment [3], -1.53%.

In the case of `CC(C)N1CCN(C(CN2CCN(CCCOc3ccc4nonc4c3)CC2)c2ccc(F)cc2)CC1` (stereo unspecified), the inhibition in experiment [1] was -0.47%; in experiment [2], -1.18%; in experiment [3], -1.91%.

For the compound `O=C(NCCN1CCCC1)c1ccc(-c2cccc(-c3nc4cc(F)ccc4[nH]3)c2)cc1`, the values for the inhibition in experiment [1], in experiment [2] and in experiment [3] were -0.16%, 0% and -0.53%, respectively.

With `COc1cc(Br)ccc1N1CCN(CCCCNC(=O)c2ccc(NC(=O)c3ccc(Cl)cc3)cc2)CC1`, the inhibition in experiment [1] was determined as 2.1%; in experiment [2], 2.33%; in experiment [3], 1.5%.

Regarding `Cc1cc(N[C@@H](CC(C)C)C(=O)NCc2cccc(F)c2)nc(NCC2CCCCC2)n1`, the inhibition is 5.8% in experiment [1], 4.61% in experiment [2] and 2.2% in experiment [3].

A word on the inhibition: it is the relative decrease from the control value, in per cent.

Source of the values: ChEMBL document CHEMBL3433997, “St. Jude Leishmania screening dataset” (2016).
